Screen size: about 300,000 compounds; about 22,000 (7.3%) were called active. Inconclusive results (about 2%) are left out. This excerpt belongs to a sample that is enriched for actives. Values without a mark were called inactive. Cut-off read from the data, not from the text of the source: active = activity score below about -60%; inconclusive = mostly about -28% to -61%; inactive = positive scores.

The nature of this test: Activators via SNCA 5'UTR binding, MLPCN (AID 1814). Conditions: alpha-synuclein 5'UTR reporter, activators screen; hits give low values; tested at 7.5 µM.
For the molecule `CSc1ccccc1NC(=O)c1cc(C2CC2)on1`, the activity score was -116% (active).

As for `O=C1/C(=C/c2ccc3c(c2)OCO3)CCC/C1=C\c1ccc2c(c1)OCO2`, the activity score was -83.5% (active).

In the case of `Cc1ccc(NC(=O)NC(=O)c2ccccc2)cc1F`, the activity score is -128% (active).

For the molecule `CC[n+]1cc(C)ccc1/C=C/c1ccc(N(C)C)cc1`, the activity score is 90.6%.

For the molecule `O=C(c1cnn(-c2ccc(Cl)cc2)c1)c1ccccc1O`, the activity score is -238% (active).

For the molecule `Cc1nc(NC(=O)C2CCCCC2)sc1C`, the activity score is -136% (active).

For the molecule `CC(C)c1cc(C(=O)N/N=C/C(Br)=C/c2ccccc2)n[nH]1`, the activity score was -105% (active).

For the molecule `O=C(NC1=NCCS1)c1ccc(Cl)s1`, the activity score was -112% (active).

As to `CCOc1ccc(C(O)Cc2nc3ccccc3n2C)cc1` (centres undefined), the activity score was -67.7% (active).

`COc1ccccc1-c1cnn2c(N3CCOCC3)cc(C)nc12`: the activity score was -164% (active).

Turning to `N#Cc1ccc(C2N=C(c3ccccc3)NO2)cc1` (centres undefined), the activity score was -107% (active).

In the case of `N#CC(=C1CCCC1)c1nc(-c2ccc(Cl)cc2)cs1`, the activity score was -189% (active).

Regarding `COc1ccc(-c2csc(Cc3nc(O)cs3)n2)cc1`, the activity score was -207% (active).

For `Oc1ccccc1-c1cc(-c2ccc(Cl)cc2)n[nH]1`, the activity score was -126% (active).

Turning to `CCc1noc(C)c1C(=O)Nc1nc2ccc(OC)cc2s1`, the activity score is -85% (active).

As for `CC(=O)NCC(=O)N1CCC(n2nccc2NC(=O)CCCc2ccccc2)CC1`, the activity score was -67.3% (active).

Turning to `CN(c1cccc(NC(=O)Nc2ccc(Cl)cc2)c1)S(C)(=O)=O`, the activity score was -112% (active).

On to `c1ccc(CN=C2Nc3ccccc3CS2)nc1`, for which the activity score was -111% (active).

As to `COc1ccc(-c2csc(-c3cccs3)n2)cc1OC`, the activity score is -154% (active).

Consider `COc1ccc2[nH]c(=O)c(-c3noc(-c4ccc(F)cc4)n3)cc2c1`, for which the activity score was -111% (active).

For `CSc1ccccc1OCc1cc(C(=O)N2C[C@H]3CC[C@H]2C3)no1`, the activity score is -85.5% (active).

For `Cc1ccc(CSc2nc3[nH]ncc3c(=O)[nH]2)cc1`, the activity score was -78% (active).

As for `Cc1cccc(-n2ncc(Cl)c(Cl)c2=O)c1`, the activity score was -220% (active).

In the case of `CCOC(=O)c1c(Cc2ccc(Cl)cc2)c[nH]c1C`, the activity score is -90.9% (active).

As to `CC(=O)c1sc(NC(=O)c2ccc(C)cc2)nc1C`, the activity score was -112% (active).

For `CC1CCCCN1S(=O)(=O)c1ccc(C(=O)Nc2nnc(-c3cccs3)o2)cc1` (centres undefined), the activity score was 89.9%.

Turning to `O=[N+]([O-])c1cc(Br)c(O)c(/C=N/Nc2nc3ccccc3s2)c1`, the activity score was -87.6% (active).

Take `Fc1ccc2nc(Nc3nc4c(s3)CCCC4)sc2c1`: the activity score is -206% (active).

On to `CN1C(=O)/C(=C\c2cc(Br)cs2)c2ccccc21`, for which the activity score was -188% (active).

Values taken from PubChem BioAssay AID1814 (Broad Institute, 2009).
